A short description of test [1]: ATG_CRE_CIS: Attagene CIS-FACTORIAL HepG2 Assay for human cAMP Responsive Element (CRE) binding protein 3 (AID 2282926). The settings on record: HepG2 CRE cis-reporter, Attagene multiplexed mRNA; actives raise or lower the signal. The essentials:
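Cells carrying cis-regulated reporter constructs respond through their own endogenous factors. After 24 h treatment, RNA is reverse-transcribed, amplified, labelled and sized by capillary electrophoresis; up- and down-regulation are both scored against vehicle.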

Test [2] deals with CCAAT/enhancer-binding protein beta (Homo sapiens) (UniProt P17676). The test can be described thus: ATG_C_EBP_CIS: Attagene CIS-FACTORIAL HepG2 Assay for human CCAAT/Enhancer Binding Protein (C/EBP) beta (AID 2282927). The conditions noted are these: HepG2 Attagene cis-factorial transcription factor reporter; actives raise or lower the signal. In short, it runs like this: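 RT-PCR/capillary electrophoresis fluorescence of reporter mRNA, 24 h post-dose, in HepG2 cells carrying transfected cis-promoter reporter units. Bidirectional curve fitting against DMSO baseline captures gain or loss of signal.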
Sequence of CCAAT/enhancer-binding protein beta (Homo sapiens) (P17676 whole entry, looked up): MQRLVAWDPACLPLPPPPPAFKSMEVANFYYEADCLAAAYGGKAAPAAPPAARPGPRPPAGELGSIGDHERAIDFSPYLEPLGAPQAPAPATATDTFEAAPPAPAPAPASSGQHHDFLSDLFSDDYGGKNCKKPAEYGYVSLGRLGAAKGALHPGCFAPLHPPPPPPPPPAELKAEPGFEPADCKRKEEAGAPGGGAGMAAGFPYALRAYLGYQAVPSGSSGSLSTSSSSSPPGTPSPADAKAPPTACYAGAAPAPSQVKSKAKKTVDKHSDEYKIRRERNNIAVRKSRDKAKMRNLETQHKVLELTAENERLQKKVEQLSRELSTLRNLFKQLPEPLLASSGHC

Test [3] can be described thus: ATG_CMV_CIS: Attagene CIS-FACTORIAL HepG2 Assay for human CMV (Internal Marker) (AID 2282928).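 Further: endpoint acts as a background internal control marker rather than a target.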 The settings on record: HepG2 CMV promoter reporter, transcription factor profiling; actives raise or lower the signal. The essentials:
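Readout: fluorescent reporter cDNA fragments separated by capillary electrophoresis after RT-PCR and HpaI cut. Cells: HepG2 carrying transfected cis-promoter reporter constructs, dosed 24 h. Endpoint serves as background internal-marker control, fit bidirectionally versus DMSO.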

A short description of test [4]: ATG_DR4_LXR_CIS: Attagene CIS-FACTORIAL HepG2 Assay for human Liver X Receptor (LXR), DR4 submotif (AID 2282929). The conditions noted are these: HepG2 Attagene DR4 cis-reporter, mRNA transcription; actives raise or lower the signal. The essentials:
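HepG2 cells were transiently transfected with multiple cis-regulated reporter units and dosed for 24 hours. The DR4 reporter mRNA was quantified by RT-PCR, 6-FAM labelling and capillary electrophoresis. Bidirectional fits used DMSO as baseline.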

In test [5] the target is Aryl hydrocarbon receptor (Homo sapiens) (UniProt P35869). The test can be described thus: ATG_Ahr_CIS: Attagene CIS-FACTORIAL HepG2 Assay for human Aryl Hydrocarbon Receptor (Ahr) (AID 2282930). The conditions noted are these: HepG2 AhR cis-factorial reporter transcription; actives raise or lower the signal. In short, it runs like this: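 HepG2 cells transiently transfected with cis-element-driven multiplexed reporter transcription units; endogenous transcription factor activity measured as reporter mRNA 24 h after dosing. RT-PCR, 6-FAM labelling, HpaI digestion, capillary electrophoresis; bidirectional fitting versus DMSO baseline.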
Sequence of Aryl hydrocarbon receptor (Homo sapiens) (P35869 whole entry, looked up): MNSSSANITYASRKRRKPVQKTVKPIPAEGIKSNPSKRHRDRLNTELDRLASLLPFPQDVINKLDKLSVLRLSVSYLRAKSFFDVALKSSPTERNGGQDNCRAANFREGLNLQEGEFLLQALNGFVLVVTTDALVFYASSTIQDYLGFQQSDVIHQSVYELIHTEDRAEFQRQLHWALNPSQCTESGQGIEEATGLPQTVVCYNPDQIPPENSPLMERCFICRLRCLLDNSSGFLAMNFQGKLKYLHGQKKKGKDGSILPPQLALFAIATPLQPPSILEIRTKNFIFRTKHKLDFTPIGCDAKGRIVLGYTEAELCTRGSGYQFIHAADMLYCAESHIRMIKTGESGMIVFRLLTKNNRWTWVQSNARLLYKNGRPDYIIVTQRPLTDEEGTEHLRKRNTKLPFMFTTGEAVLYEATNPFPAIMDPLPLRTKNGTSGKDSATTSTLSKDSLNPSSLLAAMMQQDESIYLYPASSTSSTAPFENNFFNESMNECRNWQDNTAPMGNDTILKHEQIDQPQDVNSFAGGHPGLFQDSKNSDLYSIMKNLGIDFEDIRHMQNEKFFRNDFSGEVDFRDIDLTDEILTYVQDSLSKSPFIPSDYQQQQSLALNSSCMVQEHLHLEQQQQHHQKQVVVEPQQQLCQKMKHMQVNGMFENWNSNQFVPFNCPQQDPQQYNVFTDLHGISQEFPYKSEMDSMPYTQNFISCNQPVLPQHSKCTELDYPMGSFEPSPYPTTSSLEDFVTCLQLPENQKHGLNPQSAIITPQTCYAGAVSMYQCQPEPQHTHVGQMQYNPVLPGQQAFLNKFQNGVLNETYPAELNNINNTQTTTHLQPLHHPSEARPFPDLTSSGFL

A short description of test [6]: ATG_AP_1_CIS: Attagene CIS-FACTORIAL HepG2 Assay for human Activator Protein 1 (AP-1) (AID 2282931). The settings on record: HepG2 Attagene cis-factorial AP-1 reporter mRNA; actives raise or lower the signal. The essentials: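 HepG2 cells transiently transfected with cis-element-driven reporter transcription units, dosed for 24 hours. Reporter mRNA measured by RT-PCR, 6-FAM labelling, HpaI digestion and capillary electrophoresis. Bidirectional fitting against DMSO baseline.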

Test [7] in a line: ATG_AP_2_CIS: Attagene CIS-FACTORIAL HepG2 Assay for human Activator Protein 2 (AP-2) (AID 2282932). The settings on record: HepG2 AP-2 cis-reporter, Attagene transcription factor profiling; actives raise or lower the signal. In short, it runs like this:
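Cells (HepG2) transfected with promoter-driven reporter constructs, treated 24 h. Total RNA reverse-transcribed, reporter cDNA PCR-amplified, FAM-labelled by primer extension, digested, resolved by capillary electrophoresis. Activity fitted both directions versus DMSO.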

The nature of test [8]: ATG_BRE_CIS: Attagene CIS-FACTORIAL HepG2 Assay for human Bone Morphogenetic Protein (BMP) Response Element (BRE) (AID 2282933). The conditions noted are these: HepG2 BMP response element reporter, Attagene transcription factor profiling; actives raise or lower the signal. The essentials: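 A HepG2 multiplex reporter system measured inducible reporter mRNA 24 h post-dosing. Detection: RT-PCR, 6-FAM primer extension, HpaI digestion, capillary electrophoresis. Activity fitted bidirectionally relative to DMSO.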

Test [9] deals with Transcription factor E2F1 (Homo sapiens) (UniProt Q01094). The test can be described thus: ATG_E2F_CIS: Attagene CIS-FACTORIAL HepG2 Assay for human E2F Transcription Factor 1 (AID 2282935). The conditions noted are these: HepG2 Attagene cis-reporter, E2F reporter RNA transcripts; actives raise or lower the signal. In short, it runs like this:
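First, HepG2 cells were transfected with reporter transcription units. Next, they were dosed for 24 h. Then RNA was isolated, converted to cDNA, PCR-amplified, FAM-labeled, HpaI-digested and analyzed by capillary electrophoresis.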

The target of test [10] is Retinoic acid receptor alpha (Homo sapiens) (UniProt P10276). Description: ATG_DR5_RAR_CIS: Attagene CIS-FACTORIAL HepG2 Assay for human Retinoic Acid Receptor Alpha (RARE), DR5 submotif (AID 2282934).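 On AC50: reporter responds to endogenous RAR alpha beta and gamma in HepG2 not RARA alone.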 The conditions noted are these: HepG2 Attagene cis-factorial RARE DR5 reporter, mRNA; actives raise or lower the signal. The essentials: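 HepG2 cells transiently transfected with multiplexed reporter units under cis (DR5 RARE) promoters, so endogenous transcription factor activity is measured. After 24 h compound exposure, reporter mRNA is quantified by RT-PCR with fluorescent labelling and capillary electrophoresis; bidirectional fitting versus DMSO.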
Sequence of Retinoic acid receptor alpha (Homo sapiens) (P10276 whole entry, looked up): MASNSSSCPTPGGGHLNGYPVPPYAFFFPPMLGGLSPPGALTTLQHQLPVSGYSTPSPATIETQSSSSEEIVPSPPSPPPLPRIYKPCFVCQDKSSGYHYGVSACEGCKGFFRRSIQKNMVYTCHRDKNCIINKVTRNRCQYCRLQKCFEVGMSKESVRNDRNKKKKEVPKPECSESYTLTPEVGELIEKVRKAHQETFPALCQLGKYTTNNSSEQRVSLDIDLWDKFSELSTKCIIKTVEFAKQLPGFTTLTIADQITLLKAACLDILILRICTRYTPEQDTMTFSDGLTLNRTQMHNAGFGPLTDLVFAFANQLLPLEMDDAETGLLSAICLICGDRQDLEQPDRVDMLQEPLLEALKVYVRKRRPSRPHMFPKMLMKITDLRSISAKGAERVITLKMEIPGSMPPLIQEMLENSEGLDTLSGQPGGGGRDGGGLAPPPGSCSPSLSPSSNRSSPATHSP

Activity calls are given as the source filed them. How the source made its calls: active means hit-call score of the fitted dose curve at least 0.9, where 1 is the maximum; inactive means score below 0.9.

Sequence of Transcription factor E2F1 (Homo sapiens) (Q01094 whole entry, looked up): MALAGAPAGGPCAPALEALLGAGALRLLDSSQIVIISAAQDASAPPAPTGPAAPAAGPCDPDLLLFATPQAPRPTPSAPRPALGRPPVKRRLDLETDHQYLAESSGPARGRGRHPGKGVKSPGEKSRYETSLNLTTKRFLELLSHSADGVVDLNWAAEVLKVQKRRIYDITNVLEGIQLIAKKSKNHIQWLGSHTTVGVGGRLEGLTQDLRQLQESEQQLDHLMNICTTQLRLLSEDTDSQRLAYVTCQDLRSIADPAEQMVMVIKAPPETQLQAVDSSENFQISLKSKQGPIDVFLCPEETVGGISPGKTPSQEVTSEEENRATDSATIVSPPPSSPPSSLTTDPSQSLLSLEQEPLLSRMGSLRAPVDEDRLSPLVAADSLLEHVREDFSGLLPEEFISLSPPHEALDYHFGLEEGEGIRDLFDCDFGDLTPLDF

As to `C=C(C)[C@H]1CC=C(C)CC1`, the compound was called inactive in test [1], in [2], in test [3], in test [4], in test [5] and in [6]. Besides, the call in [7], in test [8] and in [9] was inactive.

Turning to `CCCc1ccc(OC)cc1`, the outcome in test [1], in test [2], in [3], in test [4], in test [6] and in test [7] was inactive. Further, the compound was classed as inactive in test [8] and in test [10].

For the compound `OC1OCCOC1O` (centres undefined), the compound was classed as inactive in test [1], in test [2], in [3], in [4], in test [5] and in test [6]. For the same compound, the call in test [7], in [8], in test [10] and in [9] was inactive.

In the case of `CCCCCc1ccc(Cl)cc1`, the compound was classed as inactive in test [1], in [2], in test [4], in [5], in [6] and in test [7]. The call in [8] was inactive. The results for the AC50 in test [3], in [10] and in test [9] were 66.4 µM (active), 84.1 µM (active) and 61.5 µM (active), respectively.

Regarding `CC1=CC[C@H](C(C)C)C=C1`, the compound was called inactive in test [1], in test [2], in test [3], in [4], in test [5] and in [6]. The compound was called inactive in [7], in test [8] and in test [9].

With `S=C(NC1CCCCC1)NC1CCCCC1`, the compound was called inactive in [1], in test [2], in test [3], in test [4], in test [6] and in test [7]. Also, the call in test [8] and in test [10] was inactive.

Turning to `C/C=C\C/C=C/CCCCCCCCOC(C)=O`, the compound was classed as inactive in test [1], in test [2], in [3], in [5], in test [7] and in test [10]. In test [9], the result was inactive. The concentration at half-maximal activity (AC50) in test [4] is 122 µM (active); in test [6], 134 µM (active); in test [8], 67.9 µM (active).

For the compound `C#CC1(O)CC[C@H]2[C@@H]3CCC4=CCCC[C@@H]4[C@H]3CC[C@@]21C` (some centres undefined), the compound was classed as inactive in [1], in test [2], in test [3], in test [5], in test [6] and in [7]. Moreover, the compound was called inactive in test [9]. The AC50 in [4] was 1.24 µM (active); in test [8], 34 µM (active); in test [10], 49 µM (active).

As for `O=c1n(CCO)c(=O)n(CCO)c(=O)n1CCO`, the compound was classed as inactive in test [1], in test [3], in [4], in test [5], in test [6] and in test [7]. The call in test [8], in test [10] and in test [9] was inactive.

Regarding `Nc1ccc(Cl)cc1Cl`, the result in test [1], in test [3], in test [4], in test [6], in test [7] and in test [8] was inactive. Further, the call in [10] and in test [9] was inactive.

Consider `c1ccc(CCCc2ccncc2)cc1`, for which the compound was called inactive in test [1], in test [4], in test [5], in [10] and in test [9]. Besides, the AC50 in test [3] is 43.2 µM (active); in test [6], 37.7 µM (active); in test [7], 100 µM (active); in [8], 93.3 µM (active).

Take `C(=CC=Nc1ccccc1)C=CNc1ccccc1`: the outcome in [1], in test [3], in test [4], in test [7], in test [8] and in test [10] was inactive. Besides, the call in [9] was inactive. The AC50 in test [6] was 100 µM (active).

Turning to `CC(CC=O)CCCC(C)(C)O` (centres undefined), the outcome in [1], in [3], in test [4], in test [6], in [7] and in [8] was inactive. The call in [10] and in test [9] was inactive.

On to `Cc1cnc(NC(=O)C2=C(O)c3ccccc3S(=O)(=O)N2C)s1`, for which the result in test [1], in test [2], in test [3], in [6], in test [7] and in [8] was inactive. Also, the outcome in test [10] and in [9] was inactive.
